Test results: ChEMBL document CHEMBL3988442, “University of Dundee, Small-Polar-MMV Screening Library” (2021)
For some assays here: Potency and affinity values are given separately.

Experiments:
Parameters in all cases: scale not given: direction of the effect not stated beside the values
[1] = target: Protein translocase subunit SecA (Escherichia coli (strain K12)) (UniProt P10408); assay: Assay to Identify E. coli SecA ATPase Inhibitors; type: functional; conditions: 30 µM
[2] = target: T1, Ubiquitin-activating enzyme e1, putative (Leishmania donovani (strain BPK282A1)) (UniProt E9BSI1); assay: Leishmania donovani Ubiquitin Activating Enzyme (LdE1); type: functional; conditions: 30 µM
T1 sequence (whole entry): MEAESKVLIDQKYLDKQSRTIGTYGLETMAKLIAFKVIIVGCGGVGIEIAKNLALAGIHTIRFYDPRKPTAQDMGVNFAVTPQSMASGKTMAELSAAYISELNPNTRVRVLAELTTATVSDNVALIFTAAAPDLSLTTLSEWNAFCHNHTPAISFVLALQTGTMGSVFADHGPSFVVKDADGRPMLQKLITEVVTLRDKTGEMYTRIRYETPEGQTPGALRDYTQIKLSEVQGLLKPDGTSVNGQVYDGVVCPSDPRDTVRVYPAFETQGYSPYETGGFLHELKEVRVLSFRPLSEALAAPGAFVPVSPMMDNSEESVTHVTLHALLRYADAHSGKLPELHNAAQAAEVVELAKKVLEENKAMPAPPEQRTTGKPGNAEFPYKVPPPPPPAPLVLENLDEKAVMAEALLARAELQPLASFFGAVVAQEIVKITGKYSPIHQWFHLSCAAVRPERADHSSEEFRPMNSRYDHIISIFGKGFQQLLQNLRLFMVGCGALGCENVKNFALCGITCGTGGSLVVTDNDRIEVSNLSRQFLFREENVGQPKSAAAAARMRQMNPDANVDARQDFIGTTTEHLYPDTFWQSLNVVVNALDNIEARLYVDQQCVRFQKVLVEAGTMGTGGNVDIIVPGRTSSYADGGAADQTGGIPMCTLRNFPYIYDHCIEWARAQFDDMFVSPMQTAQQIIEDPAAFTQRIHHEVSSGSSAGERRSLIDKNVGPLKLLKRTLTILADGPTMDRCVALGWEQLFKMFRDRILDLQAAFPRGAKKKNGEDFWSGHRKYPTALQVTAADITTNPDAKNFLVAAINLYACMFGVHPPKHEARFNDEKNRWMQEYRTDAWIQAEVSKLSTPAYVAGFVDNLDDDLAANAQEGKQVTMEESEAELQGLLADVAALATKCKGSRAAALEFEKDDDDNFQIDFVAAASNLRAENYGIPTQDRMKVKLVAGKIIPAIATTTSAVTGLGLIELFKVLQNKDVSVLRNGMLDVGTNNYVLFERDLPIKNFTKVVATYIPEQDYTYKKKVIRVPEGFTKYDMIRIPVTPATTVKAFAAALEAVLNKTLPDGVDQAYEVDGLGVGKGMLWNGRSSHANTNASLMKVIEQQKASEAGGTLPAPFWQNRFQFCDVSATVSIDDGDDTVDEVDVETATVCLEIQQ

[3] = target: AMP-activated protein kinase, AMPK (Homo sapiens) (UniProt P54646+O43741+P54619+Q9UGJ0+Q9Y478+Q13131+Q9UGI9); assay: AMP-dependent Kinase enzyme assay. An in vitro enzyme assay that detects ADP turnover that is directly proportional to AMPK activity. This uses naive AMPK that is activated during the assay with MK-8722; type: functional; conditions: 30 µM
[4] = target: Sialic acid-binding Ig-like lectin 9 (Homo sapiens) (UniProt Q9Y336); assay: Hs-Siglec9 ALPHAscreen SOP 20170721; conditions: 10 µM
Sequence of Sialic acid-binding Ig-like lectin 9 (Homo sapiens) (Q9Y336 whole entry): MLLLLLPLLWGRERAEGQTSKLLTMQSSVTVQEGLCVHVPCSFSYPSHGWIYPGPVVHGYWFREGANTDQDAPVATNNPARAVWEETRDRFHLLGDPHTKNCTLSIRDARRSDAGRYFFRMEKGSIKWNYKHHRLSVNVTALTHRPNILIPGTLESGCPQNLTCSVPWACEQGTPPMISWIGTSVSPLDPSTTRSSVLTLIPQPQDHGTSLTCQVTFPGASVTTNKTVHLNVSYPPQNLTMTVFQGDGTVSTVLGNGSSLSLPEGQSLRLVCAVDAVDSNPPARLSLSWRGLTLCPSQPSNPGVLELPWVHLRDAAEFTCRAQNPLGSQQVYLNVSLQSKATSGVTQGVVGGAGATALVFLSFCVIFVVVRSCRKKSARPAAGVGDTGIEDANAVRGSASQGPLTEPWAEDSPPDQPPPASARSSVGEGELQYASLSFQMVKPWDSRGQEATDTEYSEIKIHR

[5] = test system: Trypanosoma cruzi; assay: Trypanosoma cruzi phosphomannomutase and mannose-1-phosphate guanylyltransferase assay; type: functional; conditions: 10 µM
[6] = target: T2, Arginase-2, mitochondrial (Homo sapiens) (UniProt P78540); assay: in vitro enzyme assay to detect the production of urea directly proportional to the activity of Arginase II; type: functional; conditions: 33.3 µM; further: in the data most compounds retested in dose-response had high values
T2 sequence (whole entry): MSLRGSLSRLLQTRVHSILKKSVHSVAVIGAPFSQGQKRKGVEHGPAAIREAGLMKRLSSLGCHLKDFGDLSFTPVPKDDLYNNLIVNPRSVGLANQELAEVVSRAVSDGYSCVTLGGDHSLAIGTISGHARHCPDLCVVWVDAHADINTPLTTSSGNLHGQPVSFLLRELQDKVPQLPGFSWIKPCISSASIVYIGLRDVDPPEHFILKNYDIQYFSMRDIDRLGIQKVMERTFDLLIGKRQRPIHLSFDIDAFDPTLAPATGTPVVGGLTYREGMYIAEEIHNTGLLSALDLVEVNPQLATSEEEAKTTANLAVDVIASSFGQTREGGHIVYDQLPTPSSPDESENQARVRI

[7] = target: T3, Proteasome subunit beta (Trypanosoma cruzi) (UniProt O96673); assay: Trypanosoma cruzi proteasome chymotrypsin-like activity (TcProtChymo) assay.; further: in the data most compounds retested in dose-response had high values; type: functional; conditions: 9.37 µM
T3 sequence (whole entry): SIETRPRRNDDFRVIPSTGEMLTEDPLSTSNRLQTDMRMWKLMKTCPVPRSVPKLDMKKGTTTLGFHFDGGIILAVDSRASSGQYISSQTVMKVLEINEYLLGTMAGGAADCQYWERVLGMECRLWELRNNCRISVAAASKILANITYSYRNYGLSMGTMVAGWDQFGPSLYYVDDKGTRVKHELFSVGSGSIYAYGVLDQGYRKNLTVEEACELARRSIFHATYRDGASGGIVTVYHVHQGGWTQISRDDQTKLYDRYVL

[8] = species: Homo sapiens; assay: To identify inhibition of the IFN signalling (Jak-Stat) pathway via expression of an eGFP reporter gene under the control of an IFN-stimulated response element (ISRE) containing MxA promoter.; type: functional; conditions: 30 µM
[9] = target: T4, Tyrosyl-tRNA synthetase, putative (Trypanosoma cruzi (strain CL Brener)) (UniProt Q4DSP6); assay: Trypanosoma cruzi tyrosyl tRNA synthetase (TcYRS) _High Tyrosine SOP; type: functional; conditions: 30 µM; further: in the data most compounds retested in dose-response had high values
T4 sequence (whole entry): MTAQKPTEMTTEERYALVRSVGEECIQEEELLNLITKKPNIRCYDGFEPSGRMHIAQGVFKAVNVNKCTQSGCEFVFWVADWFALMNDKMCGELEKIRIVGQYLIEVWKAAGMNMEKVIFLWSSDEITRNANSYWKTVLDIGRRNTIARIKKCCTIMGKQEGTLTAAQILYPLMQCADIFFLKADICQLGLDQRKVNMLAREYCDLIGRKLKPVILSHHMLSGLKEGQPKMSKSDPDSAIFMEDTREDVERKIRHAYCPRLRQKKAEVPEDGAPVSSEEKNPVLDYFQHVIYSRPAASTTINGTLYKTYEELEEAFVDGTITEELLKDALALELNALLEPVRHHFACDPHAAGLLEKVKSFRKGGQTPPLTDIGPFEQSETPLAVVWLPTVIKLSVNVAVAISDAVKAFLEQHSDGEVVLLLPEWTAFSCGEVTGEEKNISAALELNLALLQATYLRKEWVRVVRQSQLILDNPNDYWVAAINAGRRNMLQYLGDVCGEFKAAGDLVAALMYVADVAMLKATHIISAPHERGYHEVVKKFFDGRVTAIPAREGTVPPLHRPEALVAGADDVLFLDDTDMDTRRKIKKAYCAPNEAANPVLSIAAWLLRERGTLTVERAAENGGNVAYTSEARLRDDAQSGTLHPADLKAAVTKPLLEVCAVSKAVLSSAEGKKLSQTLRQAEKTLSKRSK

[10] = target: T4, Tyrosyl-tRNA synthetase, putative (Trypanosoma cruzi (strain CL Brener)); assay: Trypanosoma cruzi tyrosyl tRNA synthetase (TcYRS) SOP; type: functional; conditions: 30 µM
[11] = target: Chromo domain-containing protein 1 (Saccharomyces cerevisiae (strain ATCC 204508 / S288c) (Baker's yeast)) (UniProt P32657); assay: ScCHD-1 Enzyme Inhibition Assay; type: functional; conditions: 30 µM; further: in the data most compounds retested in dose-response had high values
Sequence of Chromo domain-containing protein 1 (Saccharomyces cerevisiae (strain ATCC 204508 / S288c) (Baker's yeast)) (P32657 whole entry, the tested form may be a part): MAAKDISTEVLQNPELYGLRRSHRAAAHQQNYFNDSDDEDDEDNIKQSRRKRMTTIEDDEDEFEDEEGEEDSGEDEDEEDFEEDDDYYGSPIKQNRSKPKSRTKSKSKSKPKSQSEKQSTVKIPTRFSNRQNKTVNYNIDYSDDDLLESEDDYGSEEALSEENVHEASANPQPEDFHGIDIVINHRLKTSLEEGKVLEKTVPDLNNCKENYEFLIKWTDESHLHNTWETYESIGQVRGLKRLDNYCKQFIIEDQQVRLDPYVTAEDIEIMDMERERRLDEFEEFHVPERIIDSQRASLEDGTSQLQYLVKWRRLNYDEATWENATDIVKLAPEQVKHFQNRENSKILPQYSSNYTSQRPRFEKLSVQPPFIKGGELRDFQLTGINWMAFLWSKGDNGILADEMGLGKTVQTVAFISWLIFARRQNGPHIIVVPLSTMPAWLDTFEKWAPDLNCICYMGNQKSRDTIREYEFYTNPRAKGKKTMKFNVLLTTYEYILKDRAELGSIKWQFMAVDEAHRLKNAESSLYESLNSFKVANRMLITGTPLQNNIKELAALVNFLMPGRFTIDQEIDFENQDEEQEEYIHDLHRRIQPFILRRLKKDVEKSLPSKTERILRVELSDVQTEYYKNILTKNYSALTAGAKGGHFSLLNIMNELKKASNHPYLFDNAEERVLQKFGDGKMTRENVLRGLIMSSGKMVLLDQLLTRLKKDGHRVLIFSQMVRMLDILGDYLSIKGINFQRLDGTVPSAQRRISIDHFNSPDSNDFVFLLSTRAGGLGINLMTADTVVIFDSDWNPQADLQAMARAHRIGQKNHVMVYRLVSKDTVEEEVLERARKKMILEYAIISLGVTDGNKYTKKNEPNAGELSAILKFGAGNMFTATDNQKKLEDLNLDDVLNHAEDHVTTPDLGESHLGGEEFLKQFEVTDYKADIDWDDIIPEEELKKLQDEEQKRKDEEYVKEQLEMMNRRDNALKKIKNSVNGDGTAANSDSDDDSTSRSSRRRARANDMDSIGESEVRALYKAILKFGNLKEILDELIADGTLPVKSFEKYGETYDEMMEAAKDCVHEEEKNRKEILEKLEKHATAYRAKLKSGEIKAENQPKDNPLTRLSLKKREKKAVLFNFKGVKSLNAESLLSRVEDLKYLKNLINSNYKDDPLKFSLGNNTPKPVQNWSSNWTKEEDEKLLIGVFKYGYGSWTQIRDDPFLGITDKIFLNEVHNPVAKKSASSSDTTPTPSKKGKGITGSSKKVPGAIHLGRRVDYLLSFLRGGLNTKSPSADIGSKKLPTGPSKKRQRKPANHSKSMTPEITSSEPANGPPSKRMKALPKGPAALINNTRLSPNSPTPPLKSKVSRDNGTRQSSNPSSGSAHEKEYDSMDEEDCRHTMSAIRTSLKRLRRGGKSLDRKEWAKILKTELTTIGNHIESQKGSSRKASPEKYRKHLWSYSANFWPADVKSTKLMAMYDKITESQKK

Sequence of Protein translocase subunit SecA (Escherichia coli (strain K12)) (P10408 whole entry): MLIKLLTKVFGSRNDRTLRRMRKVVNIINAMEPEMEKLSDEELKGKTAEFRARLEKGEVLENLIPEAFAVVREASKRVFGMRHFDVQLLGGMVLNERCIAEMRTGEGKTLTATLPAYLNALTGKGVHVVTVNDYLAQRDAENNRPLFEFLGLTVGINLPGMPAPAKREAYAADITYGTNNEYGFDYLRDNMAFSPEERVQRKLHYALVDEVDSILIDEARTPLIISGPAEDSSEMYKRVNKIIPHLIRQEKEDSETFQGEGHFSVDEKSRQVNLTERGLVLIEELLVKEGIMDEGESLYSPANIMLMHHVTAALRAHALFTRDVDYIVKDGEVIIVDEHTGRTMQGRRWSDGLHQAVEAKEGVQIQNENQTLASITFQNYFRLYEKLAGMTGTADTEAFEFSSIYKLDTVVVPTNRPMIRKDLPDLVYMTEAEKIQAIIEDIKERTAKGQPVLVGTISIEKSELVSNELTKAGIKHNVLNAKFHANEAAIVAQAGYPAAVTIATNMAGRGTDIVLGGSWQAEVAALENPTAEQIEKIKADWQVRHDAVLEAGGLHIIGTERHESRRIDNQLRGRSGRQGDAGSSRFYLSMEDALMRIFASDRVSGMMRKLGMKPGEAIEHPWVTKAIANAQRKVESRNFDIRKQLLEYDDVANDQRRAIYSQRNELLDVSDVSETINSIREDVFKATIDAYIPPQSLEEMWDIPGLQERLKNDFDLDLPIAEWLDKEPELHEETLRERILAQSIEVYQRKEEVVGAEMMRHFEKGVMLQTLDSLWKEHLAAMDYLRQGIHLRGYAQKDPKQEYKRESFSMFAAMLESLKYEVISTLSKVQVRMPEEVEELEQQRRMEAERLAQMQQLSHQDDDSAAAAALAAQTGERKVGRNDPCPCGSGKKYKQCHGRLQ

| SMILES | Percent Effect [1] | Percent Effect [2] | Percent Effect [3] | Percent Effect [4] | Percent Effect [5] | Percent Effect [6] | Percent Effect [7] | Percent Effect [8] | Percent Effect [9] | Percent Effect [10] | Percent Effect [11] |
| --- | --- | --- | --- | --- | --- | --- | --- | --- | --- | --- | --- |
| CC(C)N1CCC(N2CCN(C3CCC3)CC2CCO)CC1 (stereo unspecified) | -2.22% | 1.39% | -21.6% | 12% | 5.73% | 20.8% | -1.75% | -10.3% | 2.1% | 5.13% | 0.447% |
| N#Cc1ccccc1OCCN1CCCCC1Cn1cncn1 (stereo unspecified) | -2.06% | 5.41% | -28.6% | 8.52% | 5.94% | -5.61% | 3.78% | -11.9% | 12.3% | 16.1% | -11.1% |
| Cc1nn(C)c(N(C)C)c1CNCc1cccc(CN(C)C(C)C)c1 | -3.75% | 13.5% | -10.9% | 25.4% | 3.03% | 10.7% | 9.87% | -7.67% | 5.38% | 21% | -8.38% |
| CCNC(c1cccnc1)c1cc(C)cc(C)c1 (stereo unspecified) | -3.46% | -3.8% | 4.33% | -1.27% | 2.15% | -4.52% | 5.83% | -28.2% | 0% | 5.06% | 2.53% |
| CCN(CCNC(=O)c1ccccc1OCCOC)C1CC1 | -1.14% | 21.5% | -0.982% | -8.11% | 0.513% | -4.52% | 17% | 14.4% | 3.12% | 17.7% | -34.3% |
| COc1cccc(CNC(=O)CC2CSc3ncc(C)c(=O)n32)c1 (stereo unspecified) | -1.02% | 15.6% | 31.4% | -9.59% | -5.03% | 3.23% | 13.9% | 16.4% | 5.29% | 3.85% | -9.11% |
| COc1cc2nc3n(c(=O)c2cc1OC)CCN(C)CC3 | -7.78% | 1.35% | 11.9% | 1.61% | -3.56% | -3.48% | 0.312% | 0.926% | 2.15% | 3.9% | -5.62% |
| Cc1nc(C)n(C2CCCN(C(=O)c3cc(C(N)=O)cs3)C2)n1 (stereo unspecified) | -7.57% | 13.9% | 0.492% | -4% | 0.718% | 1.07% | 8.92% | -7.04% | 2.08% | 12.7% | -31.4% |
| COCCO[C@@H]1CCN(C(=O)c2ccc(C)o2)[C@@H]1Cc1cccnc1 | -5.36% | 0% | 9.87% | -4.82% | -3.91% | 4.17% | 8.03% | 2.29% | 5.94% | 8.54% | -1.12% |
| O=C(c1cccc2c1OCCO2)N1CCCC(n2ccnc2)C1 (stereo unspecified) | -2.67% | 5.26% | 2.73% | -0.188% | -9.77% | 3.45% | 2.17% | 13.9% | 3.43% | 4.88% | 3.23% |
| CCCN1CCN(C(=O)c2scnc2C)CC1 | -7.16% | 10.5% | 0.673% | 9.57% | 2.82% | 0% | 9.3% | -10.2% | 1.06% | 10.4% | -4.16% |
| COCC1c2c(cnn2CC2CC2)CCN1Cc1cccs1 (stereo unspecified) | -0.701% | -5.33% | 6.98% | 7.58% | -2.51% | -9.5% | 10.1% | -16.5% | 3.12% | -2.5% | -3.74% |
| Cc1nc(C)n(CC2CCCN(Cc3cccc(C#N)c3)C2)n1 (stereo unspecified) | -3.63% | -18.9% | -7.23% | 5.42% | -1.23% | -7.62% | 5.59% | 3.79% | 6.4% | 13.6% | -5.48% |
| CCc1c(C)nc2cc(C3CCN(Cc4ccccc4F)C3)nn2c1O (stereo unspecified) | 0.76% | -14.9% | -7.43% | -10.9% | -2.77% | 2.09% | 20.9% | 17% | 4.3% | 9.09% | -7.83% |
| COCCN1CCC(NCc2cccc(F)c2)C1 (stereo unspecified) | -3.31% | 13% | -4.27% | 0.179% | -5.24% | -4.27% | 8.78% | 32.2% | 5.83% | 0% | -9.86% |
| c1cnnc(N2CCCC2CNc2ncnc3ccccc23)c1 (stereo unspecified) | -3.22% | -3.8% | 9.15% | -3.44% | -4.41% | 4.09% | 9.61% | 36% | 25% | 27.9% | -16.5% |
